This is part of a sample that, as a whole, favours compounds with a hit. Of some 83,000 tested, about 20% had one in any assay.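 Values shown are percent growth following 48 h exposure of cells in 96-well plates to a single concentration of compound; below 10 was considered active.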 A number with no mark means an inactive call. Calls of active or inactive are those of the source.
How the values were obtained:
Assay in all cases: NCI-60 one-dose screen, 48 h (100 = growth as untreated, 0 = no growth, -100 = all killed)
Conditions in all cases: 10 µM unless noted
NCI-H23 lung = test system: NCI-H23 lung
NCI-H322M lung = test system: NCI-H322M lung
HOP-62 NSCLC = test system: HOP-62 NSCLC
NCI-H460 lung = test system: NCI-H460 lung
HOP-92 NSCLC = test system: HOP-92 NSCLC
NCI-H522 lung = test system: NCI-H522 lung
786-0 renal = test system: 786-0 renal
COLO 205 colon = test system: COLO 205 colon
DU-145 prostate = test system: DU-145 prostate
K-562 leukemia = test system: K-562 leukemia
MALME-3M melanoma = test system: MALME-3M melanoma
MDA-MB-231 breast = test system: MDA-MB-231 breast
RXF 393 renal = test system: RXF 393 renal
SF-268 CNS = test system: SF-268 CNS
SF-295 CNS = test system: SF-295 CNS
SF-539 CNS = test system: SF-539 CNS
UACC-257 melanoma = test system: UACC-257 melanoma
M14 melanoma = test system: M14 melanoma
HCT-15 colon = test system: HCT-15 colon
A549/ATCC NSCLC = test system: A549/ATCC NSCLC

SMILES	growth (NCI-H23 lung)	growth (NCI-H322M lung)	growth (HOP-62 NSCLC)	growth (NCI-H460 lung)	growth (HOP-92 NSCLC)	growth (NCI-H522 lung)	growth (786-0 renal)	growth (COLO 205 colon)	growth (DU-145 prostate)	growth (K-562 leukemia)	growth (MALME-3M melanoma)	growth (MDA-MB-231 breast)	growth (RXF 393 renal)	growth (SF-268 CNS)	growth (SF-295 CNS)	growth (SF-539 CNS)	growth (UACC-257 melanoma)	growth (M14 melanoma)	growth (HCT-15 colon)	growth (A549/ATCC NSCLC) [%]
Nc1ccc(-n2c(=O)oc3ccc(Cl)cc3c2=O)c(Cl)c1	-4.26% (active)	-2.46% (active)	-6.88% (active)	2.28% (active)	-13.1% (active)	-20.1% (active)	-33.5% (active)	-27.4% (active)	9.79% (active)	7.44% (active)	-29.6% (active)	-25.6% (active)	-6.99% (active)	3.88% (active)	-58% (active)	-5.36% (active)	-21.1% (active)	-11.2% (active)	1.16% (active)	–
COc1ccc(CCN2C(=O)CCSC2=S)cc1	80%	87.6%	18.6%	77%	41.9%	11.1%	16.8%	36.3%	13.8%	29.2%	76.7%	59.2%	18.7%	46.2%	67.2%	7.31% (active)	85.4%	61.2%	12.4%	–
O=C(CCc1nnc2sc(COc3ccccc3)nn12)c1nc2ncccc2[nH]1	85.4%	91.9%	90.7%	93.3%	93.6%	79.4%	108%	107%	106%	107%	91.4%	91.8%	98.4%	96%	103%	100%	98.9%	95.6%	100%	–
O=C(COc1cc(O)c2c(=O)cc(-c3ccccc3)oc2c1)Nc1ccccc1	83.7%	85.6%	101%	61.6%	89.9%	81.5%	81.9%	108%	81.5%	95.3%	97.7%	72.9%	98.3%	91%	101%	91%	97.3%	85.4%	96%	–
Cc1ccc(NC2=CC(=O)C(=O)c3ccccc32)c(C)c1	-25.5% (active)	57.7%	27.3%	-56.7% (active)	123%	47.6%	99.4%	85%	-60.8% (active)	61.3%	62.5%	49.5%	85.5%	63.2%	34.6%	48.8%	23.1%	-15.5% (active)	13.3%	–
Cc1ccccc1CNC(=O)C1CN(c2ccc(Cl)cc2)N(c2ccc(Cl)cc2)C1=O (stereo not drawn)	90.6%	89.1%	83.2%	91.4%	96.9%	68.5%	96.7%	–	99.7%	51.6%	91.1%	84.6%	91.6%	83.7%	90.1%	98.7%	78.6%	90.1%	78.8%	64.4
O=S(=O)(Nc1ncccn1)c1ccc(NC2Nc3nc4ccccc4nc3S2)cc1 (stereo not drawn)	97%	97.7%	99.6%	103%	105%	94.5%	100%	–	105%	98.2%	96.1%	99.3%	109%	97.9%	99.5%	95.5%	94%	95.5%	96.9%	95.8
Oc1c(C(Nc2ccccn2)c2cccc(Oc3ccccc3)c2)ccc2cccnc12 (stereo not drawn)	-73.3% (active)	-94.4% (active)	-95.7% (active)	-86.3% (active)	-86.9% (active)	-84.7% (active)	-81.4% (active)	-90.8% (active)	-96% (active)	-64.1% (active)	-74.8% (active)	-89.3% (active)	-92% (active)	-86.7% (active)	-86.9% (active)	-93.1% (active)	-77.1% (active)	-68.6% (active)	-57.6% (active)	–
Clc1ccc(Oc2ccc(Nc3ncnc4onc(-c5ccccc5)c34)cc2)c(Cl)c1	89.4%	111%	104%	101%	102%	73.2%	96.3%	105%	106%	78.1%	105%	99.7%	120%	102%	97%	98.8%	99%	95.6%	89%	–
Cc1sc2ncn(CC(=O)Nc3ccc(S(N)(=O)=O)cc3)c(=O)c2c1C	102%	96.8%	101%	105%	102%	92.5%	101%	–	112%	103%	102%	102%	114%	97.9%	104%	96%	97.7%	114%	102%	98
COc1cc(/C=C2\CN(C)C/C(=C\c3cc(CN4CCCC4)c(O)c(OC)c3)C2=O)cc(CN2CCCC2)c1O	52.2%	84.7%	82%	34.1%	66.8%	34.7%	72.2%	49%	60.8%	19.4%	86%	58.9%	68.9%	61.3%	100%	68.2%	93.7%	99.1%	88%	–
O=C(/C=C/c1ccc(Cl)cc1)c1ccc(Nc2nc(NCCO)nc(N3CCOCC3)n2)cc1	94.8%	90.8%	89.6%	98.1%	98.6%	87.2%	90.6%	–	92.9%	44.5%	99.5%	84.3%	71.3%	82%	94.5%	90.4%	101%	105%	44.8%	68
O=C(Cn1cc(COc2ncnc3c2cnn3-c2ccccc2)nn1)Nc1cccc2ccccc12	89%	93.2%	90.5%	93.7%	82.3%	81.1%	103%	–	97.9%	94.6%	93.6%	95%	94.8%	92.6%	99.4%	90%	95.9%	105%	96.9%	92.3
OCCNc1nc(Nc2ccc(C3=NN(c4cc(Cl)cc(Cl)c4)C(c4ccc(C(F)(F)F)cc4)C3)cc2)nc(N2CCOCC2)n1 (stereo not drawn)	76%	80.3%	74.5%	46.4%	98.6%	85.3%	42.7%	–	82.7%	53.9%	90%	59.7%	19.7%	74.1%	71%	54.3%	94.5%	90.5%	49.3%	–
c1ccc(-c2ccc(-c3nc4ccccc4[nH]3)cc2)cc1	94%	98.9%	80.5%	95.6%	69.7%	–	88%	102%	95.2%	7.32% (active)	92.4%	64.3%	92.1%	77.8%	101%	99%	98%	93.8%	78.5%	91.8
NCCNc1nc2ccc(F)cc2c2c(=O)c3cc(F)ccc3sc12	70.9%	60.6%	56.5%	-54.7% (active)	17.4%	–	58.6%	-52.2% (active)	7.23% (active)	-44.2% (active)	99%	6.98% (active)	52.3%	48.9%	82.3%	73.6%	79.4%	15.7%	20.9%	43.7

Source: PubChem BioAssay (NCI)
